Only some compounds are listed: those with a hit (about 0.85% of all), similar ones and a draw of the others.
BLM helicase inh: blocks DNA unwinding by human BLM helicase. P54132. recombinant BLM DNA unwinding, fluorescence dequenching. Potency, µM (doses to about 56.1 µM), hits mostly inhibitors. 350,000 compounds, 0.2% hits. AID 2528; note: nearly all actives have a fitted effect of over 35% in size
Target sequence (P54132 whole entry, looked up): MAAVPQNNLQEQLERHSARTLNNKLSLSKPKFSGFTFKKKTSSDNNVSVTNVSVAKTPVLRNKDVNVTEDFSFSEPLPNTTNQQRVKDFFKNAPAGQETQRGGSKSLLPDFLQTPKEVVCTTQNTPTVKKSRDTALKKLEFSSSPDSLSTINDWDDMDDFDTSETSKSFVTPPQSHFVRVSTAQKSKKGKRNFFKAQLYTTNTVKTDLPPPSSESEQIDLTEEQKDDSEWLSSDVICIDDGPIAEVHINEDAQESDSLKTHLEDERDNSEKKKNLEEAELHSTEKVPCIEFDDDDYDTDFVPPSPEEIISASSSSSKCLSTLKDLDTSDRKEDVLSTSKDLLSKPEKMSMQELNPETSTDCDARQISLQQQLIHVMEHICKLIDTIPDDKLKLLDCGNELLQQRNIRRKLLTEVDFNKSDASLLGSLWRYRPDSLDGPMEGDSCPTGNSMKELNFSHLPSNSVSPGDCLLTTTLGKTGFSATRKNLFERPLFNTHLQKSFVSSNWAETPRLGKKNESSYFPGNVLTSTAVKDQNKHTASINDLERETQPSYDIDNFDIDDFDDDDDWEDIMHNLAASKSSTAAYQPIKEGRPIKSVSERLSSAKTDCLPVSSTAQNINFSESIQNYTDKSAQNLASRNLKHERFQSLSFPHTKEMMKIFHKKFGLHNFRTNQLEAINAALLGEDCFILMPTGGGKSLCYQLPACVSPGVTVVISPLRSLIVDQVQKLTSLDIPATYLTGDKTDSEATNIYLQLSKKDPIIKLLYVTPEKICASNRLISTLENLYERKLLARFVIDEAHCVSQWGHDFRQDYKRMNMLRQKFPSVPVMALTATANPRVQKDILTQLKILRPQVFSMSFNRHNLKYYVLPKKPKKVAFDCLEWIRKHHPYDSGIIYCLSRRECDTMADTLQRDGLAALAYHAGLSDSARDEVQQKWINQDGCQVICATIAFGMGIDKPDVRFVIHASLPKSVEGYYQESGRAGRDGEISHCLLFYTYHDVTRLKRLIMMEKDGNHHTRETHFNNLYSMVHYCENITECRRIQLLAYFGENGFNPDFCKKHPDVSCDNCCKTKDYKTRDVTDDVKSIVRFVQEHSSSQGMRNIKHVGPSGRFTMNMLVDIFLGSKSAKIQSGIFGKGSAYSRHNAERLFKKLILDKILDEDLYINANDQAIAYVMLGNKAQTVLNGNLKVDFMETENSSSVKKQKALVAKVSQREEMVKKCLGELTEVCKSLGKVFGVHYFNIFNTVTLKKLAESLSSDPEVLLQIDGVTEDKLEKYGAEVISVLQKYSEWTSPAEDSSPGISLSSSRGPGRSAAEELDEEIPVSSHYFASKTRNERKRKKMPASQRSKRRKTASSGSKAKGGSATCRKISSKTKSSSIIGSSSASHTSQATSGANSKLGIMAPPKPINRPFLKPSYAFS
RECQ1 inh-1: inhibitors of human RECQ1 DNA helicase; RECQ1 DNA unwinding, red fluorescence kinetic read; P46063; 240,000 compounds, 0.54% hits; Potency, µM (highest dose often 57.3 µM), usual class: inhibitors; AID 2549; note: nearly all actives have a fitted effect of over 30% in size
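50 nM RECQ1T1 preincubated 15 min with compound in Tris pH 8.0 buffer with MgCl2, DTT, Tween-20 and 2.5 ug/ml poly(dI-dC); started with 200 nM TAMRA/BHQ-2 forked duplex and 2 mM ATP. Unwinding read as fluorescence (525/598 nm), two reads 2 h apart.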
Tb PGK inh: inhibitors of T. brucei phosphoglycerate kinase; Potency, µM (series often up to 57.5 µM), hits mostly inhibitors; P07378; 380,000 compounds, 0.043% hits; PGK/GAPDH coupled, Kinase-Glo luminescence, 60 min; note: nearly all actives have a fitted effect of over 60% in size
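Recombinant glycosomal PGK reaction used 1,3-bisphosphoglycerate generated in-well by GAPDH (100nM final) in 100mM TEA pH 7.6, 5mM MgCl2, 0.01% Tween-20. After 60 minutes at room temperature, ATP was read by Kinase-Glo Plus luminescence end-point.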
APEX1 inh: blocks human APE1 abasic DNA cleavage | P27695 | 350,000 compounds, 0.35% hits | recombinant APE1, TAMRA/BHQ-2 abasic DNA cleavage fluorescence | Potency, µM (series often up to 65.8 µM), hits mostly inhibitors; note: nearly all actives have a fitted effect of over 55% in size
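Enzyme (0.75 nM final) and test compound are incubated 15 min at room temperature before adding 50 nM quenched THF abasic-site duplex. Cleavage dequenches TAMRA, followed at 525/598 nm over three reads one minute apart.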
GLS inh: glutaminase GLS (human) inhibition | O94925 | GLS enzymatic activity, qHTS titration | Potency, µM (doses to about 45.5 µM), most hits filed as inhibitors | 410,000 compounds, 0.21% hits | AID 624170
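Glutamate formation by hKGA was monitored fluorometrically using coupled glutamate oxidase, HRP and Amplex Red. Substrate was added as 1 mM L-glutamine solution; incubation was 30 min at RT after an initial read.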
TDP1 inh: inhibitors of human tyrosyl-DNA phosphodiesterase TDP1 | Potency, µM (highest dose often 130 µM), usual class: inhibitors | Q9NUW8 | recombinant TDP1, AlphaScreen DNA substrate cleavage | 350,000 compounds, 0.28% hits | AID 485290; note: nearly all actives have a fitted effect of over 40% in size
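Enzyme-compound mixtures sat 15 min at room temperature, followed by a 5 min reaction with 15 nM final substrate and 10 min with AlphaScreen beads. Recombinant human Tdp1 was used at 1 nM final.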
RECQ1 conf: confirmation of human RECQ1 helicase inhibitors. 610 compounds, 28% hits. Potency, µM (top dose mostly 229 µM), actives largely listed as inhibitors. RECQ1 helicase DNA unwinding, fluorescence. shares compounds with RECQ1 inh-1; note: nearly all actives have a fitted effect of over 45% in size
ADP FP counter: counter-screen for RECQ1 inhibitors: ADP displacement. ADP fluorescence polarization displacement counterscreen. shares compounds with RECQ1 inh-1. 530 compounds, 27% hits. AID 2711. Potency, µM (titrated, usually from 228 µM), actives largely listed as inhibitors; note: nearly all actives have a fitted effect of over 45% in size
RECQ1 inh-2: RECQ1 helicase inhibition confirmed, round 2; 1,100 compounds, 15% hits; shares compounds with RECQ1 inh-1; Potency, µM (doses to about 119 µM), usual class: inhibitors; AID 504841; recombinant RECQ1 DNA unwinding, red fluorescence; note: nearly all actives have a fitted effect of over 50% in size
Large screens that a line does not name were inactive (follow-up assays come after a bar, where shown). Calls come from the whole dose curve; as a rule, active = well fitted curve in the direction sought with a large enough effect; inconclusive = small, poorly fitted or top-dose-only effect, or another doubt; inactive = no such curve, though single readings can be large; an effect the other way counts as inactive or inconclusive.

CCCCCn1c(=O)c2ccccc2n2c(=S)[nH]nc12	none (no result: RECQ1 inh-1, Tb PGK inh, TDP1 inh)
COc1ccc(OC)c(N2C(=O)[C@@H]3C(c4ccccc4Cl)=NO[C@@H]3C2=O)c1	RECQ1 inh-1 28.2µM, Tb PGK inh 12.6µM, APEX1 inh inconclusive, GLS inh 11.2µM (no result: TDP1 inh) | RECQ1 inh-2 inconclusive
CCCCCCCCCC(=O)O	none (no result: BLM helicase inh)
CN(C)/C=N/c1c(C#N)cnn1-c1ccc(F)c(Cl)c1	none (no result: Tb PGK inh, GLS inh)
CCOc1cccc(C2C=C(c3ccc4c(c3)OCO4)NC(c3ccc(Cl)cc3)N2)c1O (configuration not stated)	none (no result: BLM helicase inh, RECQ1 inh-1, Tb PGK inh, APEX1 inh, GLS inh)
COc1cc(C(=O)Nc2nc3ccc(S(=O)(=O)N4CCOCC4)cc3s2)cc(OC)c1OC	RECQ1 inh-1 inconclusive | RECQ1 inh-2 32µM
Cc1nc2cnc(N3CCN(C)CC3)nc2n(Cc2ccc(F)cc2)c1=O	none (no result: Tb PGK inh, GLS inh, TDP1 inh)
CC(C)S(=O)(=O)N1CCN(c2nc(-c3cccs3)nc3ccccc23)CC1	none (no result: BLM helicase inh, RECQ1 inh-1, Tb PGK inh, APEX1 inh, GLS inh)
Cc1ccc(-n2nnc(-c3nccs3)n2)cc1	RECQ1 inh-1 0.891µM, Tb PGK inh inconclusive, APEX1 inh inconclusive | RECQ1 conf inactive | ADP FP counter inactive | RECQ1 inh-2 inactive
Cc1ccc(S(=O)(=O)/N=C2\C=C(Nc3ccc(O)cc3)C(=O)c3ccccc32)cc1	GLS inh inconclusive (no result: BLM helicase inh, RECQ1 inh-1)
CC1(C)OC(=O)C2(Cc3cc(C(F)(F)F)ccc3N3CCCCC32)C(=O)O1 (configuration not stated)	none (no result: BLM helicase inh, RECQ1 inh-1, Tb PGK inh, APEX1 inh, GLS inh)
COc1cccc(NC(=O)Cn2cc(C(=O)c3ccc(C)cc3)c(=O)c3cc(OC)ccc32)c1	BLM helicase inh inconclusive, TDP1 inh inconclusive (no result: RECQ1 inh-1)
C[C@H]1Cc2c(-c3ccccc3)nc3c(c2CO1)CN(C(=O)c1cc(I)ccc1F)CC3	none (no result: Tb PGK inh, GLS inh)
CSc1ccccc1NC(=O)COC(=O)c1ccccc1Cc1ccccc1	RECQ1 inh-1 25.1µM | RECQ1 inh-2 inactive
CCc1ccc2[nH]c(=O)c(CN(Cc3ccccc3OC)Cc3nnnn3Cc3ccco3)cc2c1	RECQ1 inh-1 inconclusive, APEX1 inh inconclusive | RECQ1 inh-2 inactive
COc1ccc2cc(-c3[nH]ncc3CN3CCCN(c4ccccc4)CC3)ccc2c1	RECQ1 inh-1 inconclusive | RECQ1 inh-2 inactive
O=C(OCC#CCSc1nnc(-c2ccc(F)cc2)o1)c1ccc(F)cc1	none (no result: BLM helicase inh, RECQ1 inh-1, Tb PGK inh, APEX1 inh, GLS inh)
Cc1cncc(C(=O)O)[n+]1[O-]	none (no result: RECQ1 inh-1, Tb PGK inh, APEX1 inh, TDP1 inh)
CCN(C(=O)COC(=O)c1cc2c(s1)CCCCC2)C1CCS(=O)(=O)C1 (configuration not stated)	none (no result: RECQ1 inh-1)
Cc1nc(CN(C)c2ncnc3cc(-c4ccc5c(c4)OCO5)ccc23)cs1	none (no result: BLM helicase inh, RECQ1 inh-1, Tb PGK inh, APEX1 inh, GLS inh)
O=C(CN1CCN(S(=O)(=O)c2ccc(Cl)cc2)CC1)c1ccc(O)c(O)c1	Tb PGK inh inconclusive (no result: RECQ1 inh-1)
CSCC[C@H](NC(=O)[C@H](Cc1ccccc1)NC(=O)[C@H](Cc1cnc[nH]1)NC(=O)CNC(=O)[C@@H](NC(=O)[C@H](C)NC(=O)[C@H](Cc1c[nH]c2ccccc12)NC(=O)[C@H](CCC(N)=O)NC(=O)[C@@H]1CCCN1C(=O)[C@@H](NC(=O)[C@@H]1CCC(=O)N1)C(C)C)C(C)C)C(N)=O	none (no result: Tb PGK inh, GLS inh)
Nc1ccccc1NC(=O)c1ccc(CNC(=O)OCc2cccnc2)cc1	none (no result: Tb PGK inh, GLS inh)
C=C[C@@]1(C)CC[C@H]2C(=CC[C@@H]3[C@]2(C)CCC[C@@]3(C)C(=O)O)C1	none (no result: Tb PGK inh, GLS inh)
COc1cccc(C2c3c(ncn(-c4ccccc4Cl)c3=N)Oc3ccc4ccccc4c32)c1 (configuration not stated)	none (no result: BLM helicase inh, RECQ1 inh-1, Tb PGK inh, APEX1 inh, GLS inh)
Cc1ccc(-c2ccc(C3C(C#N)=C(N)Oc4n[nH]c(C)c43)o2)cc1 (configuration not stated)	BLM helicase inh inconclusive, RECQ1 inh-1 14.1µM, APEX1 inh inconclusive | RECQ1 inh-2 inactive
COc1ncccc1-c1nnn(-c2ccc(C)cc2)n1	none
COC(=O)C[C@H]1c2ccccc2[C@H]2C(=C[C@@H](C)[C@H]3C(=O)N(O)C(=O)[C@H]32)N1C(=O)OC	none (no result: Tb PGK inh, GLS inh)
CC(C)Oc1ccc(C(=O)Nc2nc3ccccc3[nH]2)cc1	Tb PGK inh inconclusive (no result: RECQ1 inh-1)
C=CCn1c(=O)/c(=C/c2ccc(C)o2)s/c1=C(/C#N)C(=O)c1ccccc1	RECQ1 inh-1 32µM | RECQ1 inh-2 inconclusive
COc1cc(C2NCC(c3ccc(Cl)cc3Cl)c3c2[nH]c2ccccc32)cc(OC)c1OC (configuration not stated)	RECQ1 inh-1 inconclusive | RECQ1 inh-2 inactive
CCCC[C@H](NC(C)=O)C(=O)N[C@H]1CC(=O)NCCCC[C@@H](C(N)=O)NC(=O)[C@H](Cc2c[nH]c3ccccc23)NC(=O)[C@H](CCCN=C(N)N)NC(=O)[C@@H](Cc2ccccc2)NC(=O)[C@H](Cc2cnc[nH]2)NC1=O	none (no result: Tb PGK inh, GLS inh)
Cc1ccc(S(=O)(=O)/N=C2/C=C(Sc3ncn[nH]3)C(=O)c3ccccc32)cc1	BLM helicase inh 15.8µM, RECQ1 inh-1 inconclusive, Tb PGK inh inconclusive | RECQ1 inh-2 inconclusive
O=C(Cn1nnc2ccccc2c1=O)N[C@@H](Cc1ccccc1)C(=O)O	none
Cc1ccc2sc(C)[n+](CCCS(=O)(=O)[O-])c2c1	RECQ1 inh-1 3.55µM | RECQ1 conf inactive | ADP FP counter inactive

From PubChem
